Screening results deposited in PubChem by National Center for Advancing Translational Sciences (NCATS).
TGFb SMAD3 inh: inhibitors of TGF-b signaling; HepG2 CAGA-GFP TGF-b/SMAD3 reporter, GFP fluorescence, 18 h; TGF-beta stimulated, 500 pg/mL final; 1.2% of 410,000 active; Potency, µM (doses to about 46.1 µM), for the others: top-dose activity, negative = inhibition, most hits filed as inhibitors; AID 588855; also: % is scaled to controls: 0 for no effect and ±100 for the full control effect; nearly all actives have a fitted effect of over 65% in size
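TGF-beta reporter screen: HEPG2 CAGA-GFP, 1% FBS, 500 pg/mL TGF-beta final, 18 h; per-cell GFP summed per well; curves fitted and categorized by class.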
ATXN viability: reduces viability in counter-screen for ATXN expression inhibitors | S2 cells (HEK-293 line with an ATXN2-luciferase reporter) viability, CellTiter-Fluor protease fluorescence, 24 h | Potency, µM (doses to about 56.7 µM), actives largely listed as cytotoxic | 0.49% of 400,000 active | AID 651635; also: nearly all actives have a fitted effect of over 40% in size
ATXN2 expr inh: reduces ATXN2 reporter expression in HEK-293 cells; AID 1745845; 0.72% of 360,000 active; Potency, µM (titrated, usually from 57 µM), for inactives: top-dose activity change, negative = inhibition, hits mostly inhibitors; HEK-293 ATXN2-luciferase reporter, luminescence, 24 h; also: % is scaled to controls: 0 for no effect and ±100 for the full control effect; nearly all actives have a fitted effect of over 55% in size
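ATXN2-luciferase reporter cells (luciferase flanked by upstream and downstream ATXN2 gene portions) were treated 24 h at 37 °C with compounds at up to 57 uM. SteadyGlo luminescence gave expression; GF-AFC fluorescence gave viability.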
TDP1 cell noCPT: qHTS for Inhibitors of human tyrosyl-DNA phosphodiesterase 1 (TDP1): qHTS in cells in absence of CPT. Potency, µM (top dose mostly 46.2 µM), inactives show top-dose activity change, negative = growth inhibition, hits mostly inhibitors. DT40 Tdp1-/- hTDP1 cells, no CPT, ATP luminescence, 48 h. 15% of 420,000 active; also: % is scaled to controls: 0 for no effect and ±100 for the full control effect; nearly all actives have a fitted effect of over 55% in size
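Compound effects on proliferation are scored in DT40 Tdp1-/-;hTDP1 cells in the absence of CPT. ATP levels (CellTiter-Glo luminescence) are recorded after a ≥48 hr, 37 °C incubation.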
HepG2 tox: kills HepG2 cells in TGF-b inhibitor counter-screen. HepG2 CAGA-GFP viability, ATP luminescence, 18 h. Potency, µM (doses to about 46.1 µM), for the others: at the highest dose activity change, negative = cytotoxicity, actives largely listed as cytotoxic. 0.76% of 410,000 active. AID 588856
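CellTiter-Glo luminescence gave cytotoxicity after 18 hours at 37 degrees C. The cells were HepG2 CAGA-GFP in 1% FBS DMEM, stimulated with 500 pg/mL TGF-beta after compound addition. %Activity was normalised to no-cell wells (complete cell-killing) and DMSO (no toxicity), and curves were fitted and classified.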
DT40 TDP1 CPT: DT40-hTDP1 cell growth loss with CPT; chicken DT40 Tdp1-/-;hTDP1 cells + 20 nM CPT, ATP luminescence, 48 h; Potency, µM (highest dose often 46.2 µM), for the others: at the highest dose activity change, negative = growth inhibition, actives largely listed as inhibitors; 12% of 420,000 active; also: % is scaled to controls: 0 for no effect and ±100 for the full control effect; nearly all actives have a fitted effect of over 55% in size
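Chicken DT40 Tdp1-/- cells complemented with human TDP1, 400 cells/well, exposed to compounds plus 20 nM camptothecin for at least 48 h at 37 C; viability read as ATP content by CellTiter-Glo luminescence.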
* marks the source's active call; other numbers are inactive results; i = inactive; ? = inconclusive; / = no result given; [ ] = remark or other dose. In the library only some 17% were active in any assay of this set; here they are far more common. Calls follow the shape of the dose curve; as a rule, active = well fitted curve in the direction sought with a large enough effect; inconclusive = small, poorly fitted or top-dose-only effect, or another doubt; inactive = no such curve, though single readings can be large; an effect the other way counts as inactive or inconclusive. Potency is read from the fitted curve at half-maximal effect.

SMILES	TGFb SMAD3 inh	ATXN viability	ATXN2 expr inh	TDP1 cell noCPT	HepG2 tox	DT40 TDP1 CPT
CN1CCC(=O)N([C@H](COc2ccccc2)Cc2ccccc2)CC1	11%	i	2%	-4%	-12%	19%
NS(=O)(=O)c1ccc(CNC(=O)c2cc(-c3cccnc3)nc3ccc(Br)cc23)cc1	-20%	i	-17%	8%	-24%	-1%
CSc1nc2ccccc2n1CC(=O)Nc1ccccc1	-13%	i	-4%	18µM*	-9%	5.2µM*
CCCOc1cccc(NC(=O)OC2CCN(C)CC2)c1	0%	?	-14%	4%	7%	3%
O=C(Nc1ccn(Cc2c(F)c(F)cc(F)c2F)n1)c1ccc(COc2ccccc2Cl)cc1	-13%	i	-19%	?	-39%	?
O=C(c1ccco1)N1CCN(c2ccc([N+](=O)[O-])cn2)CC1	1%	i	3%	-5%	14%	?
C=CCSc1nnc(NC(=O)Cc2ccc(OC)c(OC)c2)s1	0%	i	-12%	7%	3%	1%
COc1ccccc1CNCCCCCCNCCCCCCCCNCCCCCCNCc1ccccc1OC	/	/	/	6.5µM*	/	13µM*
COc1ccc(NC(=O)CCCCC#Cc2ccccc2)cc1	4%	i	6%	15µM*	-1%	?
O=C1C2C3C=CC(CC3)C2C(=O)N1c1ccccc1 (centres undefined)	1%	i	/	?	-39%	4%
CC(C)CC(=O)N1CCN(S(=O)(=O)c2ccc(C3CCCCC3)cc2)CC1	-18%	i	-27%	12µM*	-27%	21µM*
Cc1ccc2nc(-c3ccc(NC(=O)Cc4cccs4)cc3)[nH]c2c1	?	i	-10%	?	-65%	23µM*
CC(C)C(O)(CC#CCN1CCCC1)c1ccccc1 (centres undefined)	2%	i	-3%[11.3 µM]	20%	-9%	-22%
COc1ccc(-c2oc(=O)c3cc(OC)c(OC)cc3c2/C=C/c2ccc([N+](=O)[O-])cc2)cc1	-8%	i	-10%	?	-28%	?
CC[C@@H]1[C@H]2CCCC(=O)N3CC[C@@H](C[C@@H]1OC(=O)Nc1ccccc1)[C@@H]23	-20%	i	-6%	11µM*	-20%	11µM*
O=C(OCc1cc(=O)n2nc(C3CC3)sc2n1)c1cccc(NC(=O)c2ccccc2Cl)c1	1%	i	1%	21µM*	3%	21µM*
CN(C)c1ccc(/C=C(/C#N)C(=O)NCc2ccccc2)o1	119%	i	41%	-21%	-4%	-24%
Cc1ccc(NS(=O)(=O)c2ccc3c(c2)CC(C)N3C(=O)C2CCC2)cc1Cl (centres undefined)	?	i	?	10µM*	-18%	16µM*
Cc1c(Cl)cccc1NC(=O)C1CCCN(c2nnc(-n3c(C)ccc3C)s2)C1 (centres undefined)	/	/	/	16µM*	-20%	?
COc1ccccc1N1CCN(C(=O)C2c3ccccc3Oc3ccccc32)CC1	?	?	-10%	2.9µM*	0%	2.9µM*
CCCCc1c(-c2ccc(F)cc2F)ncn1CCc1ccccc1OC	/	/	?	26µM*	/	23µM*
Cc1onc(-c2ccccc2)c1C(=O)N(Cc1ccccc1)C(C)C	-17%	i	/	26µM*	-27%	?
COc1ccc(-c2ccc(C(=O)NCc3cccs3)c3occc23)c(C)c1	?	i	-27%	?	-11%	?
O=C(CN1CCCN(Cc2cccc(F)c2)S1(=O)=O)Nc1ccc2c(c1)OCCO2	?	?	-2%	?	-12%	?
COc1ccc(Nc2ncc(C(=O)Nc3cccc(OC)c3)c3ccccc23)cc1	-2%	i	3%	-13%	0%	?
SMILES	TGFb SMAD3 inh	ATXN viability	ATXN2 expr inh	TDP1 cell noCPT	HepG2 tox	DT40 TDP1 CPT
CN(CC(=O)Nc1cccc(F)c1)C(=O)CN1C(=O)NC2(CCCCC2)C1=O	0%	i	3%	21µM*	3%	?
COC(=O)[C@@]12C[C@@H](CC(=O)NCC3CCCCC3)C(=O)N(Cc3cccc4ccccc34)C1=CCC(C)(C)C2	/	/	/	16µM*	/	21µM*
Cc1ccc(OCCCn2ccnc2)cc1C	-4%	i	-14%	18µM*	0%	?
COCCNC(=O)C(OC(=O)c1nsc(Cl)c1Cl)C(C)C (centres undefined)	14%	i	-6%	-26%	1%	-8%
CCC(c1nnnn1Cc1ccc2c(c1)OCO2)N1CCN(c2ccc(F)cc2)CC1 (centres undefined)	-21%	i	-18%	?	-17%	21µM*
O=C(NCCc1ccc(Cl)cc1)c1ccc2c(c1)N(Cc1cccc(Cl)c1)C(=O)c1ccccc1S2(=O)=O	5%	/	/	7.3µM*	-7%	?
COc1ccc(C(=O)CC(=O)c2ccccc2O)cc1OC	-5%	i	69%	?	-15%	?
CCOc1ccc(C(=O)C2CCN(C(=O)c3ccc([N+](=O)[O-])cc3)CC2)cc1	?	/	/	21µM*	-19%	?
CCN1C(=O)[C@H]2[C@@H](c3ccc(C(F)(F)F)cc3)N[C@]3(CCCN(Cc4ccc(Cl)cc4)C3=O)[C@H]2C1=O	5%	?	-8%	18µM*	-26%	18µM*
O=C(c1ccncc1)N1CCN(c2cc(-c3ccccc3)nc3cc(-c4cccc(Cl)c4)nn23)CC1	-6%	i	13%	7.3µM*	-5%	12µM*
O=c1oc2c(CN3CCN(CCO)CC3)c(O)ccc2cc1-c1ccccc1	-2%	/	/	1%	-7%	-1%
Cc1ccc(C(=O)OCC(=O)N(C)C2CCS(=O)(=O)C2)cc1[N+](=O)[O-] (centres undefined)	8%	?	/	5%	-9%	8%
